# Laboratory results reported in PMC12136788.
# Positions count from the first letter of the chain named. Over roughly 24,000 sequences, “enrichment r” has its median near 0.99; the highest 2% begin near 3.7. This is one part of a sample in which the highest values are shown more often than they occur.
# T1: UNK ZnF1-3 (human, UniProt Q9C0B0 31-174)
# T1 sequence: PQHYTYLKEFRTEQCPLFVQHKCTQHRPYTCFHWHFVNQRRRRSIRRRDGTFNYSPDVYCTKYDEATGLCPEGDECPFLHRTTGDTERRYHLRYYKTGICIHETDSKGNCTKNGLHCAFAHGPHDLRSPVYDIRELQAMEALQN
# B1: chr15:76909541:76909542:-_ENSMUSG00000033565_ENSMUST00000166610|perfect_dup|FALSE|FALSE (ssRNA)
# RNA: GGGAGUUCUACAGUCCGACGAUCCAACAUGAUCAAUAAUUUAUACACAUGGAGAGUAAUACAAAAAAUAAUGAAUAAAAGCUAAAGAUCUAACUACUCAACCUUCACAAUUCCAGCUACUUGAUAAUAGGAGUAACCCAAUGACAACAGAGGAUUGAGCAUCA
# B2: chr18:2804189:2804190:+_ENSG00000101596_ENST00000320876|hu_hu|FALSE|FALSE (ssRNA)
# RNA: GGGAGUUCUACAGUCCGACGAUCCAAUGCCUUGGAUUUAAAACAUGACUCCUUCUUGAUACAAUGAAUUAUAAAAGCAAACUAGUUCCACAUAUUAAUUAUACGUUCAAGUCUAGUUCCUAAAAAGUCAUUUCUCUUUAACCUCAACAGAGGAUUGAGCAUCA
# B3: chr15:76909541:76909542:-_ENSMUSG00000033565_ENSMUST00000166610|perfect_dup|motif|central (ssRNA)
# RNA: B1 RNA with U82G, A83G
# B4: chr2:47387792:47387793:-_ENSG00000143933_ENST00000272298|hu_hu|hu_hu_hu_mus_True|28_38 (ssRNA)
# RNA: GGGAGUUCUACAGUCCGACGAUCUAAGGACAAUGACAGUAAGAUAAGGGAAGAAAACAUGGAGGAAUGAAGUCCUAAUUACUAUACAUGCAUAUUUUUUUGACAGUAGGGAGAAACACCUUUUACAGAUAAGUUACAAACAAACAACAGAGGAUUGAGCAUCA
# B5: 103221519_103221723_537_3pUTR_ENSMUSG00000041781_ENSMUST00000047357|mouse|control|control (ssRNA)
# RNA: GGGAGUUCUACAGUCCGACGAUCCAAUCUGAGAGAACUUCAGCUGCUGUAUUUUGUCAAAGGCUGCAUCCACAUCAUCCAAUGUAAAGAGGGUAAAAUCUUCUGUAUUGUGUCGAGACUGAUAGAGGUCGUACAUGAACAUCUCAACAGAGGAUUGAGCAUCA
# B6: chr4:25749455:25749456:-_ENSG00000091490_ENST00000264868|hu_hu|hu_hu_hu_mus_False|8_108 (ssRNA)
# RNA: GGGAGUUCUACAGUCCGACGAUCGCAAGCACUAGGAUAGAAAAAUCCACAGGGGGAAAAAAUGUAAACCAAUGUACAAUGUUAUCGCCUUCCCUGUGUGUGGAGUGUUUGUCUCAAGGCUCCUUCUUGCCUUAUAAUUUGGGACAACAGAGGAUUGAGCAUCA
# Target: T1, UNK ZnF1-3
# Assay: nsRBNS (natural sequence RNA bind-n-seq); RBNS binding buffer (assumed for nsRBNS): 25 mM Tris pH 7.5, 150 mM KCl, 3 mM MgCl2, 0.01% Triton X-100, 500 ug/ml BSA, 20 U/ml SUPERase-In, 4 C; UNK is unkempt and MSI1 is Musashi-1; names of the RNAs are library labels; protein concentration not given here; high values mean tight binding
row,Binder,binding signal [enrichment R]
1,B1,6.42
2,B2,1.05
3,B3,8.91
4,B4,1.79
5,B5,1.57
6,B6,0.93
